# Source: PubChem BioAssay (EPA / NIEHS)
# Records with an inconclusive call do not appear. More than one record can exist for a structure, and the calls need not agree. The source made the active and inactive calls. The calls were made as follows: active = hit-call score of the fitted dose curve at least 0.9, where 1 is the maximum; inconclusive = response in the unintended direction; inactive = score below 0.9.
# What was measured:
# [1] = ArunA_CellTiter_hNP: Viability Assessment in the ArunA Biomedical's Oris Neural Crest (hNC) Cell Migration Assay (AID 2283753)
# Summary of the method: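 H9-derived hNP1 neuroprogenitors, 60,000/well on Matrigel, cultured 16 h, then 72 h chemical exposure in test medium. Cell titer via CellTiter Aqueous One; positive-direction fit vs DMSO.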
# [2] = tested on: frog Androgen Receptor (AR), gene 399456; test: ATG_frAR_XSP1: Attagene TRANS-FACTORIAL Multi-Species (XSP1) HepG2 Assay for frog Androgen Receptor (AR) (AID 2283770)
smiles,measurement,setting,value
CO[C@@H]1[C@H](OC(=O)NC(=O)CCl)CC[C@]2(CO2)[C@H]1[C@@]1(C)O[C@@H]1CC=C(C)C,AC50,[1],6.08 nM (active)
same,outcome,[1],inactive
Oc1ccc2ccc3cccc4ccc1c2c34,AC50,[1],25800 nM (active)
C[C@]12C=CC3=C4CCC(=O)C=C4CC[C@H]3[C@@H]1CC[C@@H]2O,AC50,[2],12.4 nM (active)
